The viability is a read-out of living cells in per cent, often relative to untreated cells.

Results on 7 compounds are retold here after PubChem BioAssay (NCATS).

Assay [1] can be described thus: Quantitative High-Throughput drug screen in 47 multiple myeloma cell lines against the NCATS MIPE library collection: OCIMY5_PLB cell viability assay (AID 1918988). Also: potency is read from the fitted curve at half-maximal effect; nearly all actives have a fitted effect of over 65% in size. The essentials: (§1)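 500 cells/well; MIPE 4.0 drugs pin-transferred; 48 h, 37C, 5% CO2. CellTiter-Glo, 5 min RT, luminescence. Controls: DMSO 100%, media 0%.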
Assay [2] can be described thus: Quantitative High-Throughput drug screen in 47 multiple myeloma cell lines against the NCATS MIPE library collection: U266_ATCC cell viability assay (AID 1919864). Also: nearly all actives have a fitted effect of over 35% in size. Also: potency is read from the fitted curve at half-maximal effect. The essentials:
as §1

Assay [3] is described as follows: Quantitative High-Throughput drug screen in 47 multiple myeloma cell lines against the NCATS MIPE library collection: VP6_DJ cell viability assay (AID 1919867). Also: potency is read from the fitted curve at half-maximal effect; nearly all actives have a fitted effect of over 40% in size. The essentials:
as §1

Assay [4] in a line: Quantitative High-Throughput drug screen in 47 multiple myeloma cell lines against the NCATS MIPE library collection: PE2_PLB cell viability assay (AID 1919869). Also: nearly all actives have a fitted effect of over 35% in size. Also: potency is read from the fitted curve at half-maximal effect. In outline:
as §1

The nature of assay [5]: Quantitative High-Throughput drug screen in 47 multiple myeloma cell lines against the NCATS MIPE library collection: OPM1_PLB cell viability assay (AID 1918989). Also: nearly all actives have a fitted effect of over 40% in size. Also: potency is read from the fitted curve at half-maximal effect. In outline: as §1
A short description of assay [6]: Quantitative High-Throughput drug screen in 47 multiple myeloma cell lines against the NCATS MIPE library collection: SKMM1_PLB cell viability assay (AID 1919863). Also: nearly all actives have a fitted effect of over 35% in size. Also: potency is read from the fitted curve at half-maximal effect. To be noted: SKMM1 myeloma viability, CellTiter-Glo ATP, 48 h; viability: stronger effect = lower value. The essentials:
as §1

A short description of assay [7]: Quantitative High-Throughput drug screen in 47 multiple myeloma cell lines against the NCATS MIPE library collection: XG6_PLB cell viability assay (AID 1919865). Also: potency is read from the fitted curve at half-maximal effect; nearly all actives have a fitted effect of over 40% in size. The essentials: as §1
The nature of assay [8]: Quantitative High-Throughput drug screen in 47 multiple myeloma cell lines against the NCATS MIPE library collection: XG1_PLB cell viability assay (AID 1919866). Also: nearly all actives have a fitted effect of over 35% in size. Also: potency is read from the fitted curve at half-maximal effect. In outline:
as §1

A short description of assay [9]: Quantitative High-Throughput drug screen in 47 multiple myeloma cell lines against the NCATS MIPE library collection: PCM6_Riken cell viability assay (AID 1919870). Also: potency is read from the fitted curve at half-maximal effect; nearly all actives have a fitted effect of over 30% in size. The essentials:
as §1

Assay [10] can be described thus: Quantitative High-Throughput drug screen in 47 multiple myeloma cell lines against the NCATS MIPE library collection: RPMI8226_ATCC cell viability assay (AID 1919871). Also: nearly all actives have a fitted effect of over 30% in size. Also: potency is read from the fitted curve at half-maximal effect. In outline:
as §1

Assay [11] is described as follows: Quantitative High-Throughput drug screen in 47 multiple myeloma cell lines against the NCATS MIPE library collection: OPM2_DSMZ cell viability assay (AID 1919872). Also: nearly all actives have a fitted effect of over 30% in size. Also: potency is read from the fitted curve at half-maximal effect. In outline:
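CellTiter-Glo ATP luminescence gave viability after 48 h compound treatment at 37C of 500 multiple myeloma cells per well. Normalisation used DMSO-only wells as 100% and media-only wells as 0% viability; primary qHTS of approved and investigational drugs.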

A short description of assay [12]: Quantitative High-Throughput drug screen in 47 multiple myeloma cell lines against the NCATS MIPE library collection: KMS11_JCRBsus cell viability assay (AID 1919873). Also: nearly all actives have a fitted effect of over 50% in size. Also: potency is read from the fitted curve at half-maximal effect. The essentials: as §1
Assay [13] in a line: Quantitative High-Throughput drug screen in 47 multiple myeloma cell lines against the NCATS MIPE library collection: KMS28BM_JCRB cell viability assay (AID 1919874). The essentials: as §1
Assay [14] can be described thus: qHTS for identification of novel therapeutic agents for treatment of microphthalmiaassociated transcription factor (MiT) renal cell carcinoma (RCC) (AID 1963991; calls by dose curve; also: potency is read from the fitted curve at half-maximal effect). Conditions: CellTiter-Glo, 48 h; for z-score: stronger effect = lower value. The essentials:
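Three TFE3-fusion RCC cell lines (UOK109, UOK124, UOK145), 500 cells/well, were exposed to the 1912-compound MIPE 4.0 library for 48 hours at 37 C. Viability was read by CellTiter-Glo luminescence, normalised to DMSO (100%) and empty wells (0%), with 11-concentration curve fits.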
(qHTS replaces the single test concentration by a dilution series.)

Assay [15] is described as follows: qHTS drug screen for cell cycle checkpoint inhibitors in PARPi-resistant BRCA-mutant ovarian cancer cell lines. (AID 1963452; calls by dose curve). Conditions: PEO1/OlaR viability, CellTiter-Glo luminescence, 96 h, stronger effect = lower value. The essentials: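 PEO1, PEO4 and PEO1/OlaR ovarian cancer cells, 600 per well, exposed 96 h at 37C to a dilution series. Viability read by CellTiter-Glo luminescence, normalized to DMSO and empty wells; activity summarized as Z-AUC.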

A short description of assay [16]: qHTS profiling for inhibitors of Plasmodium falciparum proliferation (AID 504749).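 Also: 0% = DMSO vehicle and full inhibition = artemisinin control; nearly all actives have a fitted effect of over 60% in size.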 To be noted: P. falciparum in erythrocytes, SYBR Green DNA, 72 h, at 28.7 µM (top of the series). In outline: (§2)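 SYBR Green fluorescence (ex 485 nm, em 535 nm) reports parasite DNA after 72 h compound exposure of infected red cells at 0.3% parasitemia, 2.5% hematocrit; signal normalized to 0.29 uM artemisinin and vehicle wells.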

The next assay relates to 3D7. The assay is described as above. To be noted: P. falciparum in erythrocytes, SYBR Green DNA, 72 h; series mostly up to 28.7 µM. In outline:
as §2

The subject of another assay is 7G8. Described as above. Conditions: P. falciparum in erythrocytes, SYBR Green DNA, 72 h; series mostly up to 28.7 µM. In outline:
as §2

Assay [17] can be described thus: Quantitative High-Throughput drug screen in 47 multiple myeloma cell lines against the NCATS MIPE library collection: UTMC2_PLB cell viability assay (AID 1919868). Also: potency is read from the fitted curve at half-maximal effect; nearly all actives have a fitted effect of over 55% in size. To be noted: CellTiter-Glo ATP luminescence, 48 h; viability (% of DMSO control): at 45.8 µM (top of the series). In outline: as §1
Setting [18] is: TFE3-RCC UOK109 viability, measured here: UOK109 Z-AUC.
Where [19] appears, read: TFE3-RCC viability, measured here: UOK124 Z-AUC.
The mark [20] stands for this setting: TFE3-RCC viability, measured here: UOK145 Z-AUC.
[21] abbreviates: measured here: PEO1 parental Z-AUC.

Records with an inconclusive call do not appear. Active and inactive are the calls of the source. Unless noted, calls follow the shape of the dose curve; as a rule, active = well fitted curve in the direction sought with a large enough effect; inconclusive = small, poorly fitted or top-dose-only effect, or another doubt; inactive = no such curve, though single readings can be large; an effect the other way counts as inactive or inconclusive.

Consider `CC[C@H]1C=CC=CC[C@@H](C)[C@H](O)[C@@](C)(O)C(=O)[C@@H](C)[C@H](O)[C@@H](C)C(=O)[C@@H](C)[C@H](O)[C@@H](C)C=CC(=O)O[C@@H]2[C@@H](C)[C@H](CC1)O[C@]1(CC[C@H](C)[C@H](C[C@@H](C)O)O1)[C@H]2C`, for which the Potency in assay [1] was 1.7 nM (active); in assay [2] it was 20900 nM (active); in assay [3], 1 nM (active); in assay [4], 9350 nM (active).
Consider `CC(=O)O[C@@]12CO[C@H]1C[C@H](O)[C@@]1(C)C(=O)[C@H](O)C3=C(C)[C@@H](O)C[C@@](O)([C@@H](OC(=O)c4ccccc4)[C@@H]21)C3(C)C`, for which the Potency in assay [1] is 1480 nM (active); in assay [5], 1320 nM (active); in [6], 4180 nM (active); in assay [7] it was 418 nM (active); in assay [8], 526 nM (active); in assay [9] it was 3320 nM (active). Besides, the Potency in assay [10] was 2960 nM (active); in assay [11], 9350 nM (active); in assay [12], 2350 nM (active). The Potency entry in assay [2] is “inactive”.
Consider `CC(=CCCC1=CCC(C2=CC(=O)OC2O)OC1O)CCC1=C(C)CCCC1(C)C` (configuration not stated), for which the Potency in assay [5] was 11800 nM (active); in assay [2], 18700 nM (active); in assay [7], 16600 nM (active); in [10] it was 11.8 nM (active); in assay [13], 2640 nM (active). For the same compound, in assay [6], the viability was 104% (inactive). Further, the Potency result in [4] and in [11] was “inactive” in each case. For the same compound, the z-score in assay [14] (setting [18]) was 0.667; in assay [14] (setting [19]) it was 0.534; in [14] (setting [20]), -0.0671.
For `C#CC1(O)CCC2C3CCC4=CC(=O)CCC4(C)C3CCC21C` (configuration not stated), the Potency result in assay [5], in assay [2], in assay [8], in assay [4], in assay [11] and in assay [12] was “inactive” each time. For the same compound, the Potency entry in the assay with 3D7 and in the assay with 7G8 was “inactive” each time. For the same compound, the Potency in assay [13] is 18700 nM (active). Besides, the results for the Z-AUC in assay [15], in assay [15] (setting [21]) and in [15] (measured here: PEO4 Z-AUC) were 0.597 (inactive), 0.372 and 0.608, respectively. In addition, the values for the z-score in assay [14] (setting [18]), in assay [14] (setting [19]) and in assay [14] (setting [20]) were 0.285, 0.199 and 0.147, respectively. Further, the results for the activity, negative = inhibition in assay [16] (parasite line A) and in [16] (parasite line B) were 7.72% (inactive) and 0.354% (inactive), respectively.
`COC1=C[C@@H]2[C@@H]3Cc4ccc(OC)c(O)c4[C@]2(CCN3C)CC1=O`: the Potency in assay [5] was 9350 nM (active); in [2] it was 2350 nM (active); in assay [7], 1180 nM (active); in assay [3], 2350 nM (active); in [4], 9350 nM (active). Besides, the Potency entry in assay [10] is “inactive”. The Z-AUC in [15] was 0.716 (inactive); in [15] (setting [21]) it was 0.742; in assay [15] (measured here: PEO4 Z-AUC), 0.886.
For the compound `C[C@@H]1O[C@@H](O[C@@H]2C=C3CC[C@@H]4[C@@H](CC[C@]5(C)[C@H](c6ccc(=O)oc6)CC[C@@]45O)[C@@]3(C)CC2)[C@H](O)[C@H](O)[C@H]1O`, the Potency in assay [5] was 29.6 nM (active); in assay [2], 9.3 nM (active); in [7] it was 16.6 nM (active); in [3] it was 11.8 nM (active); in [4] it was 26.4 nM (active); in assay [10], 23.5 nM (active). The Potency was 9.3 nM (active) in assay [11], 52.6 nM (active) in assay [12], 8.3 nM (active) in [13] and 20.9 nM (active) in assay [14] (TFE3-RCC UOK109 viability). The z-score is -3.96 in assay [14] (setting [18]), -3.13 in assay [14] (setting [19]) and -3.36 in [14] (setting [20]).
As to `CC[C@@H]1[C@@H](C)O[C@@](O)([C@@H](C)[C@H](O)[C@H](C)[C@H]2OC(=O)C=CC=C[C@@H](C)[C@@H]([C@@H](C)[C@@H](O)[C@H](C)[C@@]3(O)C[C@H](O[C@H]4C[C@H](O)[C@H](O)[C@H](C)O4)[C@H](CC)[C@@H](C)O3)OC(=O)C=CC=C[C@@H]2C)C[C@H]1O[C@H]1C[C@H](O)[C@H](O)[C@H](C)O1`, the Potency in assay [5] is 1050 nM (active); in [6] it was 662 nM (active); in [7] it was 469 nM (active); in assay [17] it was 1050 nM (active); in assay [4], 833 nM (active); in assay [10], 372 nM (active). The Potency in assay [11] was 372 nM (active); in assay [12], 418 nM (active); in [13], 372 nM (active); in [14] (TFE3-RCC UOK109 viability), 1050 nM (active). Moreover, the z-score in assay [14] (setting [18]) was -1.85; in [14] (setting [19]), -2.49; in assay [14] (setting [20]) it was -1.57.
